Measured values reported in PubChem BioAssay (NCI).
This is part of a sample that, as a whole, favours compounds with a hit. Of some 83,000 tested, about 20% had one in any assay.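 Assay: single dose, 48 h. Readout: percent growth (0 = no net growth; negative = cell death). Active: <10.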 A number with no mark means an inactive call. Active and inactive are the calls of the source.

Legend:
Assay in all cases: NCI-60 one-dose screen, 48 h (100 = growth as untreated, 0 = no growth, -100 = all killed)
Conditions in all cases: 10 µM
[1] = test system: HCT-15 colon
[2] = test system: HT29 colon
[3] = test system: SNB-75 CNS
[4] = test system: SNB-19 CNS
[5] = test system: U251 CNS
[6] = test system: PC-3 prostate
[7] = test system: SK-MEL-5 melanoma
[8] = test system: UACC-62 melanoma
[9] = test system: LOX IMVI melanoma
[10] = test system: SK-MEL-2 melanoma
[11] = test system: SN12C renal
[12] = test system: UO-31 renal
[13] = test system: TK-10 renal
[14] = test system: ACHN renal
[15] = test system: CAKI-1 renal
[16] = test system: A498 renal
[17] = test system: CCRF-CEM leukemia
[18] = test system: MOLT-4 leukemia
[19] = test system: EKVX NSCLC
[20] = test system: SK-MEL-28 melanoma

Cn1c(=O)c2[nH]c(C(O)c3ccc(Cl)cc3)nc2n(C)c1=O (stereo not given)
growth [1]: 102% | growth [2]: 105% | growth [3]: 80.2% | growth [4]: 95.8% | growth [5]: 99.5% | growth [6]: 87.9% | growth [7]: 107% | growth [8]: 93.6% | growth [9]: 96.6% | growth [10]: 96.4% | growth [11]: 89.8% | growth [12]: 82.3% | growth [13]: 108% | growth [14]: 103% | growth [15]: 105% | growth [16]: 95.1% | growth [17]: 99.3% | growth [18]: 103%

COc1ccc(/C=C2\SC(=S)N(CCCN3CCOCC3)C2=O)c(OC)c1
growth [1]: 91.9% | growth [2]: 96.2% | growth [3]: 99.4% | growth [4]: 99.8% | growth [5]: 97.3% | growth [6]: 93.2% | growth [7]: 90% | growth [8]: 90.8% | growth [9]: 97.8% | growth [10]: 99% | growth [11]: 93.8% | growth [12]: 86.8% | growth [14]: 98% | growth [15]: 94.4% | growth [16]: 102% | growth [17]: 75.7% | growth [18]: 94.4%

N=C(N)c1ccc(-c2ccc(-c3ccccc3)s2)cc1F
growth [1]: -77.1% (active) | growth [2]: -89.8% (active) | growth [3]: -92.4% (active) | growth [4]: -75.9% (active) | growth [5]: -94.5% (active) | growth [6]: -88% (active) | growth [7]: -97% (active) | growth [8]: -93.1% (active) | growth [9]: -81.4% (active) | growth [10]: -83.8% (active) | growth [11]: -83.6% (active) | growth [12]: -91.2% (active) | growth [13]: -95% (active) | growth [14]: -98.3% (active) | growth [15]: -81.3% (active) | growth [16]: -88.6% (active) | growth [17]: -60.9% (active) | growth [18]: -75.5% (active)

COC(=O)c1cnc2c(c1)Oc1ccccc1-c1ccnn1-2
growth [1]: 102% | growth [2]: 90.3% | growth [3]: 86.5% | growth [4]: 106% | growth [5]: 90.7% | growth [6]: 94.3% | growth [7]: 94.1% | growth [8]: 106% | growth [9]: 91.3% | growth [10]: 96.3% | growth [19]: 92.1% | growth [12]: 80.8% | growth [13]: 95.3% | growth [14]: 101% | growth [15]: 86.8% | growth [16]: 90.4% | growth [17]: 94.9% | growth [18]: 91.1%

COCCOC(=O)NC(=O)Nc1ccc(/C(=N/O)c2ccc(Cl)cc2)cc1
growth [1]: 9.7% (active) | growth [2]: -20.5% (active) | growth [3]: 19.9% | growth [4]: 31.4% | growth [5]: 17.9% | growth [6]: 26.1% | growth [7]: -17.2% (active) | growth [8]: 15.7% | growth [9]: 22.5% | growth [20]: 69.1% | growth [10]: 18.7% | growth [12]: 36.8% | growth [13]: 62.6% | growth [14]: 39% | growth [15]: 30.6% | growth [16]: -14.2% (active) | growth [17]: 8.24% (active) | growth [18]: 9.91% (active)

Cc1ccc2c3c(cccc13)-c1ccccc1C2=O
growth [1]: 85% | growth [2]: 83.3% | growth [3]: 89.6% | growth [4]: 96.5% | growth [5]: 87.8% | growth [6]: 91.3% | growth [7]: 91.3% | growth [8]: 90.6% | growth [9]: 97.8% | growth [10]: 97.2% | growth [19]: 67.8% | growth [12]: 75.2% | growth [13]: 94% | growth [14]: 96.8% | growth [15]: 89% | growth [16]: 78.2% | growth [17]: 83.5% | growth [18]: 87.4%

C/C(=N\NC(N)=S)C(C)(C)O
growth [1]: 101% | growth [2]: 61% | growth [3]: 91.2% | growth [4]: 106% | growth [5]: 88.1% | growth [6]: 90.1% | growth [7]: 101% | growth [8]: 103% | growth [9]: 95.1% | growth [10]: 98.5% | growth [19]: 67.1% | growth [11]: 87.1% | growth [12]: 68.9% | growth [13]: 126% | growth [14]: 90.2% | growth [15]: 89.6% | growth [16]: 91.7% | growth [18]: 44.9%

CN(C1c2ccccc2Oc2ccccc21)S(=O)(=O)c1cc(Cl)ccc1Cl
growth [1]: 33.8% | growth [2]: 20.5% | growth [3]: 56.2% | growth [4]: 65.7% | growth [5]: 43.8% | growth [6]: 54.5% | growth [7]: 39.3% | growth [8]: 32.6% | growth [9]: 50.3% | growth [20]: 67% | growth [10]: 42.9% | growth [12]: 49.5% | growth [13]: 69% | growth [14]: 53.4% | growth [15]: 54.2% | growth [16]: 20.9% | growth [17]: 42.7% | growth [18]: 43.3%

CCN1CCN(c2ccc(Nc3ncnc4c3nnn4CCc3cc(OC)cc(OC)c3)cc2)CC1
growth [1]: 63.6% | growth [2]: 57.9% | growth [3]: 79.8% | growth [4]: 94% | growth [5]: 77.4% | growth [6]: 82.2% | growth [7]: 73.5% | growth [8]: 93.9% | growth [9]: 88.1% | growth [10]: 110% | growth [11]: 93.7% | growth [12]: 81.3% | growth [13]: 114% | growth [14]: 106% | growth [15]: 102% | growth [16]: 65.6% | growth [18]: 88.9%

CCC(OC(=O)CC(C)C)c1ccccc1 (stereo not given)
growth [1]: 101% | growth [2]: 93.6% | growth [3]: 91.1% | growth [4]: 105% | growth [5]: 86.9% | growth [6]: 94.8% | growth [7]: 100% | growth [8]: 102% | growth [9]: 96.1% | growth [20]: 106% | growth [10]: 100% | growth [12]: 95.1% | growth [13]: 91.1% | growth [14]: 104% | growth [15]: 97.9% | growth [16]: 102% | growth [17]: 104% | growth [18]: 98.1%

N#C/C(=C\N1C(=O)/C(=C/c2cccc([N+](=O)[O-])c2)SC1=S)c1nc2ccccc2s1
growth [1]: 95% | growth [2]: 90.6% | growth [3]: 82.5% | growth [4]: 88.8% | growth [5]: 69% | growth [6]: 83.5% | growth [7]: 64.6% | growth [8]: 63.3% | growth [9]: 79.8% | growth [10]: 73.1% | growth [19]: 81% | growth [11]: 94.9% | growth [12]: 56.3% | growth [13]: 120% | growth [14]: 81.5% | growth [15]: 85.2% | growth [16]: 71.8% | growth [17]: 85.9% | growth [18]: 87%

Nc1cc2c(cc1Cl)-c1ccc(Cl)cc1C2=O
growth [1]: 99.7% | growth [2]: 97.5% | growth [3]: 89.7% | growth [4]: 98.7% | growth [5]: 91.1% | growth [6]: 94.2% | growth [7]: 108% | growth [8]: 95.7% | growth [9]: 95.1% | growth [10]: 95.7% | growth [19]: 67.7% | growth [11]: 93.1% | growth [12]: 61.6% | growth [13]: 117% | growth [14]: 98.4% | growth [15]: 96.4% | growth [16]: 95.7% | growth [17]: 86.1% | growth [18]: 81.4%

Cc1ccc(NS(=O)(=O)c2ccccc2)c(NS(=O)(=O)c2ccccc2)c1
growth [1]: 104% | growth [2]: 102% | growth [3]: 90.5% | growth [4]: 95.2% | growth [5]: 98.6% | growth [6]: 94.6% | growth [7]: 104% | growth [8]: 87.9% | growth [9]: 94.5% | growth [10]: 98.6% | growth [19]: 93.8% | growth [11]: 90.4% | growth [12]: 69.4% | growth [13]: 112% | growth [14]: 94.3% | growth [15]: 93.2% | growth [16]: 115% | growth [18]: 105%

CCc1cc2n(n1)-c1ncc(C(=O)OC)cc1Oc1ccccc1-2
growth [1]: 96.7% | growth [2]: 112% | growth [3]: 89.4% | growth [4]: 109% | growth [5]: 94.4% | growth [6]: 97.5% | growth [7]: 96.2% | growth [8]: 102% | growth [9]: 96.8% | growth [20]: 120% | growth [10]: 106% | growth [12]: 88.8% | growth [13]: 96.1% | growth [14]: 108% | growth [15]: 94% | growth [16]: 101% | growth [17]: 95.2% | growth [18]: 95%

COc1ccc(N2CCN(c3nc(-c4ccccc4)c(C#N)c(=O)[nH]3)CC2)cc1
growth [1]: 99.4% | growth [2]: 108% | growth [3]: 73.2% | growth [4]: 103% | growth [5]: 95.6% | growth [6]: 87.2% | growth [7]: 96.4% | growth [8]: 94.8% | growth [9]: 99.4% | growth [10]: 120% | growth [11]: 96.7% | growth [12]: 71.4% | growth [14]: 99% | growth [15]: 98.6% | growth [16]: 87.9% | growth [17]: 80.1% | growth [18]: 93.5%

COc1nc2c(c(=O)[nH]1)C(c1ccc(Oc3ccnc4cc(Cl)ccc34)c(OC)c1)C=C(c1cc(OC)c(OC)c(OC)c1)N2 (stereo not given)
growth [1]: 98.8% | growth [2]: 89.8% | growth [3]: 91.9% | growth [4]: 89.1% | growth [5]: 97.4% | growth [6]: 87.2% | growth [7]: 95.1% | growth [8]: 95.9% | growth [9]: 95.5% | growth [10]: 82.6% | growth [11]: 90.7% | growth [12]: 74.5% | growth [13]: 103% | growth [14]: 102% | growth [15]: 94.1% | growth [16]: 81.9% | growth [17]: 87.4% | growth [18]: 78%

CCOC(=O)Nc1ccc2c(c1)C(=O)N(CC)c1ccccc1O2
growth [1]: 14.4% | growth [2]: -3.19% (active) | growth [3]: 27.3% | growth [4]: 31.7% | growth [5]: 18.7% | growth [6]: 33.8% | growth [7]: -28% (active) | growth [8]: 21.5% | growth [9]: 15.1% | growth [20]: 63.4% | growth [10]: 14.6% | growth [12]: 53.7% | growth [13]: 74.8% | growth [14]: 35.6% | growth [15]: 31.1% | growth [16]: -4.82% (active) | growth [17]: 13.5% | growth [18]: 14.5%
